D3 ag: D3 dopamine receptor (human) agonism; max activation, %; P35462; actives 0.58% (n = 410,000); D3R DiscoveRx beta-arrestin cells, luminescence, 90 min; AID 652048; in the data active = max activation above about 30%; note: 0% is about no effect
Target sequence (P35462 whole entry, looked up): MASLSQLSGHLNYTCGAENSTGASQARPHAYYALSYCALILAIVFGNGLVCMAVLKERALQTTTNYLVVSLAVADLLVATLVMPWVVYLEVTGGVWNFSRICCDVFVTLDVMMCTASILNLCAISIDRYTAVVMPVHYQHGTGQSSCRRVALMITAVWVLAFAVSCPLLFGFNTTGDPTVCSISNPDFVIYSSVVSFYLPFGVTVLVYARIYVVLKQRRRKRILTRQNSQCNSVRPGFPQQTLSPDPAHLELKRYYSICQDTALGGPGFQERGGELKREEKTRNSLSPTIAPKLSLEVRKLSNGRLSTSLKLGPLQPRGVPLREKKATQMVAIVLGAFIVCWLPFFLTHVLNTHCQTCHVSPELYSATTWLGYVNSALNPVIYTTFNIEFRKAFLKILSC
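Cells at 1500/well, incubated overnight, then treated with pinned compounds (dopamine as control) for 90 min at 37 degrees C. DiscoveRx reagent added for 30 - 60 minutes at room temperature; luminescence read.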
D3 antag: D3 dopamine receptor (human) antagonism. actives 2.5% (n = 360,000). max response, negative = inhibition, %. AID 652054. P35462. D3R cells, DiscoveRx beta-arrestin luminescence, antagonist mode; active compounds read low; in the data active = max response below about -50%; inconclusive = no clear call, values can overlap the other calls; note: % is set by controls: 0 for no effect and ±100 for the full control effect
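Cells plated overnight at 1500 cells/well, then exposed to library compounds with dopamine controls for 90 minutes at 37 degrees C. DiscoveRx reagent added for 30–60 minutes at room temperature; luminescence read, quantitative HTS format.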
PI4K2A inh: blocks human PI4K2A kinase activity; purified PI4K2A, ADP-Glo luminescence, 1 h; active compounds read low; activity change, negative = inhibition, % at 76.9 µM; actives 0.13% (n = 420,000); AID 1346378; in the data active = activity change below about -50%; inconclusive = mostly about -30% to -49%;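 note: -100% = wells without enzyme as full effect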
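In this quantitative HTS, ADP production by PI4K2A was quantified luminescently after 1 h at ambient temperature; 100 microM adenosine served as plate-quality control.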
Akt phos inh: blocks phosphorylation of Akt; Neuro2A IGF-stimulated pAkt S473 HTRF, 20 min; active compounds read low; activity change, % for hits at 50 µM; actives 0.32% (n = 360,000); in the data active = activity change below about -80%; inconclusive = mostly about -51% to -80%; note: % is set by controls: 0 for no effect and ±100 for the full control effect
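Neuro2A cells (4,500/well, DMEM with 0.5% FBS) were treated with compound at a single 50 µM final concentration, stimulated with 6 nM IGF for 20 min at 37 °C, and lysed. Phospho-Akt Ser473 was read by HTRF as 665/615 ratio ×10^4.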
RGS4 inhibitor: blocks human RGS4-accelerated GTP hydrolysis | Transcreener GDP fluorescence polarization, RGS4-accelerated GTP hydrolysis | Potency, µM (top dose mostly 114 µM), inactives show at the top dose activity change, negative = inhibition, actives largely listed as inhibitors | P49798 | actives 0.039% (n = 390,000) | AID 504845; active = well fitted inhibition curve with a large enough effect; inconclusive = small, poorly fitted or top-dose-only effect; inactive = no such curve, though single readings can be large or run the other way; note: potency is the fitted concentration of half-maximal effect; % is set by controls: 0 for no effect and ±100 for the full control effect; nearly all actives have a fitted effect of over 75% in size
Target sequence (P49798 whole entry, looked up): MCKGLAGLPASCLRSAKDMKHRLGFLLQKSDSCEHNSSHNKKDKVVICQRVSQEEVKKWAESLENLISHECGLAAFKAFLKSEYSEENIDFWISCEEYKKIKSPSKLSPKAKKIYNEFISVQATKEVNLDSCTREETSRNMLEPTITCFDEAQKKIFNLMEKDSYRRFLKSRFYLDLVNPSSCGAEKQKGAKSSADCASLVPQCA
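MLSMR compounds (23 nl, pin-transferred) preincubated 10 min at room temperature with a 500nM (2x) first reagent, then RGS4 at 900nM (2x) plus Transcreener GDP mix added; fluorescence polarization (620/688 nm) read before and after 90 min at 30 °C.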
LDHA inh: LDHA (human) enzyme inhibition. P00338. purified LDHA, NADH/diaphorase-resazurin fluorescence; active compounds read low. activity change, % (values are at about 110 or 230 µM). actives 0.15% (n = 480,000); in the data active = activity change below about -30%; inconclusive = mostly about -25% to -30%;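 note: plate controls were DMSO wells for no effect and wells without enzyme for full effect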
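Human LDH5 (2 nM) was incubated with 0.06 mM NADH and 0.2 mM pyruvate for 5 min at room temperature in Tris pH 7.4. Remaining NADH was coupled through diaphorase/resazurin, and resorufin fluorescence was read at 0 and 20 min.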
An asterisk follows results filed as active; [ ] = another dose, or the depositor's remark. An excerpt weighted towards active compounds, which were near 2.8% of everything screened.

How did CS(=O)(=O)N1CCCC(C(=O)NCc2ccc(OCC3CC3)nc2)C1 (stereo not drawn) do in these assays?
LDHA inh: 16.2

Results for COc1ccccc1CNS(=O)(=O)CCNC1CCCCC1 ?
D3 ag: -24.5; D3 antag: -73.4*; PI4K2A inh: -1.0; Akt phos inh: inactive; RGS4 inhibitor: -15.0%; LDHA inh: 1.2

Results for COc1cc(/C=C2/C(=O)NN(c3ccc(C)c(Cl)c3)C2=O)cc([N+](=O)[O-])c1O ?
D3 ag: -9.0; D3 antag: -23.1; PI4K2A inh: -3.8; Akt phos inh: inactive; RGS4 inhibitor: -53.3%; LDHA inh: 0.1

How did COC(=O)C(C(=O)OC)=C(/C=C/N(C)C)N(C)C do in these assays?
D3 ag: 1.8; D3 antag: 11.4; PI4K2A inh: 3.9; Akt phos inh: -104.3%*; RGS4 inhibitor: -7.2%; LDHA inh: -5.9

How did CCCCCCCCN1C(=O)[C@H](CC(=O)NCc2cccs2)C[C@@]2(C(=O)OC)CC(C)(C)CC=C12 do in these assays?
D3 ag: 44.3*; D3 antag: 41.7; PI4K2A inh: -9.2; Akt phos inh: inactive; LDHA inh: 4.5

Results for O=C(NCCC(c1ccccc1)c1ccccc1)NNc1ccccn1 ?
LDHA inh: 13.1

Results for CCN(CC(=O)Nc1ccccc1OC)C(=O)CCc1ccccc1 ?
D3 ag: 3.3; D3 antag: 3.5; PI4K2A inh: -0.6; Akt phos inh: inactive; RGS4 inhibitor: -17.8%; LDHA inh: -6.4

Results for COc1ccc2c(c1)[nH]c1c(N3CCSCC3)ncnc12 ?
D3 ag: 30.3*; D3 antag: 70.4; PI4K2A inh: -3.6; Akt phos inh: inactive; RGS4 inhibitor: -7.0%; LDHA inh: -2.5

Results for CC1(Oc2cccc(Cl)c2)CCN(Cc2ccc(OC(F)(F)F)cc2)C1 (stereo not drawn) ?
D3 ag: 2.3; D3 antag: 3.1; PI4K2A inh: -0.6; Akt phos inh: inactive; LDHA inh: -0.7

What do the screens show for `COc1cccc(N2CCN(Cc3ccco3)CC2)c1`?
D3 ag: -0.3; D3 antag: -6.2; PI4K2A inh: -0.2; Akt phos inh: inactive; RGS4 inhibitor: -12.1%; LDHA inh: -10.2

Results for COc1ccc(C(=O)ON=C(C)c2nccs2)cc1 ?
D3 ag: -9.3; D3 antag: 0.0; PI4K2A inh: -66.2*; Akt phos inh: inactive; LDHA inh: -9.6

Results for CCc1ccccc1NC(=O)CCC(=O)c1ccc2c(c1)CCC2 ?
LDHA inh: 1.1

How did O=[N+]([O-])c1ccc(/C=N/NC(=S)Nc2ccc(Cl)cc2Cl)s1 do in these assays?
D3 ag: -18.6; D3 antag: -56.3*; PI4K2A inh: -6.6; Akt phos inh: inactive; RGS4 inhibitor: -16.0%; LDHA inh: -2.8

Results for O=C(/C=C/c1cccc(O)c1)c1ccc(-c2cccs2)cc1 ?
LDHA inh: 5.4

How did COc1ccc(NC(=O)/C(Cl)=C(/Cl)S(=O)Cc2ccccc2Cl)cn1 (stereo not drawn) do in these assays?
D3 ag: -18.3; D3 antag: -96.1*; PI4K2A inh: -17.4; Akt phos inh: inactive; RGS4 inhibitor: -110.4%; LDHA inh: -6.3

Results for COc1ccc(NC(=O)CN2CCCCC2)cc1S(=O)(=O)N1CCCCC1 ?
D3 ag: -6.5; D3 antag: -4.1; PI4K2A inh: 2.8; Akt phos inh: inactive; RGS4 inhibitor: -5.8%; LDHA inh: -18.4

Results for COc1ccccc1N1CCN(CCCNC(=O)Nc2ccccc2)CC1 ?
D3 ag: 21.6; D3 antag: -28.7; PI4K2A inh: 7.4; Akt phos inh: inactive; RGS4 inhibitor: 39.3%; LDHA inh: -7.8

How did CCOC(=O)c1oc2ccc(CNC3CCCCC3)c(Cl)c2c1C do in these assays?
D3 ag: -35.7; D3 antag: -86.4*; PI4K2A inh: 3.1; Akt phos inh: inactive; RGS4 inhibitor: 25.5%; LDHA inh: -11.9

Results for O=C(CSc1nc2ccccc2s1)Nc1cccc(C(F)(F)F)c1 ?
LDHA inh: -30.0*

How did CCCn1nc(C(=O)Nc2cccc(C(=O)Nc3cccc(C(F)(F)F)c3)c2)c2ccccc2c1=O do in these assays?
LDHA inh: 2.0

What do the screens show for `O=C(CSC1=NCCN1)Nc1ccccc1[N+](=O)[O-]`?
D3 ag: -3.3; D3 antag: -12.0; PI4K2A inh: 2.0; Akt phos inh: inactive; RGS4 inhibitor: -33.5%; LDHA inh: 0.4

How did O=C(O)c1cn(-c2ccccc2)nc1-c1ccc(Cl)cc1 do in these assays?
D3 ag: 8.7; D3 antag: -54.3*; PI4K2A inh: 8.6; Akt phos inh: inactive; RGS4 inhibitor: -10.1%; LDHA inh: -1.6

What do the screens show for `OC(c1ccccc1)(c1ccccc1)C1CCN(CCCOc2ccc(F)cc2)CC1`?
D3 ag: -13.8; D3 antag: -95.2*; PI4K2A inh: -2.1; Akt phos inh: inactive; LDHA inh: 1.6

Results for CC(C)C(=O)/C(C#N)=C\c1cccc(C#N)c1 ?
LDHA inh: 0.4

What do the screens show for `COc1cccc(CNc2ccc3[nH]c(=O)[nH]c3c2)c1OCc1ccc(F)cc1`?
D3 ag: -12.4; D3 antag: -53.5*; PI4K2A inh: -5.8; Akt phos inh: inactive; RGS4 inhibitor: -34.1%[56.9 µM]; LDHA inh: 26.9

What do the screens show for `O=C(Nc1ccc(Cl)cc1C(F)(F)F)c1ccc(F)cc1`?
LDHA inh: 2.2

Results for CCc1nonc1NC(=O)c1oc2c(C)c(C)ccc2c1C ?
D3 ag: 6.8; D3 antag: -51.7*; PI4K2A inh: 0.1; Akt phos inh: inactive; RGS4 inhibitor: -7.3%; LDHA inh: -3.1

How did Cc1cccc(N2C(=O)CS/C2=N\NC(=O)c2ccc(Br)cc2)c1C do in these assays?
D3 ag: -3.4; D3 antag: -78.9*; PI4K2A inh: -13.3; RGS4 inhibitor: 10.6%; LDHA inh: -0.1

What do the screens show for `Cc1cc2oc(=O)cc(CN3CCC(C(=O)N(C)C)CC3)c2cc1C(C)C`?
LDHA inh: 3.5

What do the screens show for `Cc1ccccc1C(=O)N/N=C/c1ccc([N+](=O)[O-])s1`?
D3 ag: 4.6; D3 antag: -10.4; PI4K2A inh: -6.8; Akt phos inh: inactive; RGS4 inhibitor: 6.8%; LDHA inh: 4.4

Results for CC(=O)c1c(C)[nH]c(C(=O)c2oc3ccc(Br)cc3c2C)c1C ?
LDHA inh: 5.8

How did CCOCC(=O)Nc1nnc(SCCOC)s1 do in these assays?
D3 ag: 3.1; D3 antag: -6.9; PI4K2A inh: -0.6; Akt phos inh: -85.5%*; RGS4 inhibitor: 14.6%; LDHA inh: -2.1

How did COc1ccc(Cl)cc1C(=O)NCC(c1ccco1)N(C)C (stereo not drawn) do in these assays?
D3 ag: -16.1; D3 antag: -78.6*; PI4K2A inh: 1.7; Akt phos inh: inactive; RGS4 inhibitor: -6.4%; LDHA inh: -2.6

Screening data (PubChem)
